Test systems include SR leukemia; RPMI-8226 leukemia; OVCAR-8 ovarian; OVCAR-5 ovarian; OVCAR-4 ovarian; SK-OV-3 ovarian; IGROV1 ovarian; OVCAR-3 ovarian; HS 578T breast; NCI/ADR-RES ovarian; T-47D breast; BT-549 breast; MDA-MB-435 melanoma; SW-620 colon; MCF7 breast; HCT-116 colon; HCC-2998 colon; KM12 colon.
Holding throughout (experiment): NCI-60 one-dose screen, 48 h (100 = growth as untreated, 0 = no growth, -100 = all killed)
Details in all cases: 10 µM unless noted

These results are taken from PubChem BioAssay (NCI).

About 83,000 compounds went through this panel and 20% of them were active in at least one assay; those are over-represented in the sample as a whole.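 Treatment: one concentration, 48 hours, 96-well format. Scoring: percent growth, with anything below 10 considered active.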 Unmarked numbers belong to inactive results. Calls of active or inactive are those of the source.

With `Cn1cc(-c2csc(-c3ccc(Cl)cc3)n2)c2cccnc21`, the growth was 0.516% [100 µM] (active) in the experiment with SR leukemia; -24.4% [100 µM] (active) in the experiment on RPMI-8226 leukemia; 13.5% [100 µM] in the experiment with OVCAR-8 ovarian; -49.3% [100 µM] (active) in the experiment with OVCAR-5 ovarian; -28.1% [100 µM] (active) in the experiment on OVCAR-4 ovarian; -57.1% [100 µM] (active) in the experiment with SK-OV-3 ovarian. Moreover, the growth in the experiment on IGROV1 ovarian was -21.5% [100 µM] (active); in the experiment with OVCAR-3 ovarian, -75.7% [100 µM] (active); with HS 578T breast, 9.04% [100 µM] (active); in the experiment on NCI/ADR-RES ovarian, -35.5% [100 µM] (active); in the experiment with T-47D breast it was -23.5% [100 µM] (active); in the experiment on BT-549 breast it was -38.1% [100 µM] (active). The growth was -6.61% [100 µM] (active) in the experiment on MDA-MB-435 melanoma; -62% [100 µM] (active) in the experiment with SW-620 colon; -35.2% [100 µM] (active) with MCF7 breast; -62% [100 µM] (active) in the experiment on HCT-116 colon; -91.9% [100 µM] (active) with HCC-2998 colon; -82.4% [100 µM] (active) in the experiment with KM12 colon.
Turning to `O=CC1(C2(C=O)c3ccccc3-c3ccccc32)c2ccccc2-c2ccccc21`, the growth is -32.3% (active) with SR leukemia; -24% (active) in the experiment with RPMI-8226 leukemia; -49.9% (active) in the experiment on OVCAR-8 ovarian; -40.9% (active) with OVCAR-5 ovarian; -76.4% (active) in the experiment on OVCAR-4 ovarian; -65% (active) in the experiment with SK-OV-3 ovarian. In addition, the growth is -76.4% (active) in the experiment on IGROV1 ovarian; -74.7% (active) in the experiment on OVCAR-3 ovarian; -4.62% (active) with HS 578T breast; -14% (active) in the experiment with NCI/ADR-RES ovarian; -51% (active) with T-47D breast; -74.3% (active) in the experiment on BT-549 breast. In addition, the growth in the experiment on MDA-MB-435 melanoma is -57.9% (active); in the experiment with SW-620 colon it was -29.2% (active); in the experiment on MCF7 breast, -52.4% (active); in the experiment with HCT-116 colon, -60.6% (active); in the experiment with HCC-2998 colon, -41.5% (active); with KM12 colon, -44.5% (active).
With `CC1=C(C(=O)OC(C)C)C(c2ccc3c(c2)OCO3)NC(=S)N1` (configuration not stated), the growth in the experiment with SR leukemia is 103%; in the experiment with RPMI-8226 leukemia it was 87.7%; in the experiment on OVCAR-8 ovarian, 102%; in the experiment with OVCAR-5 ovarian, 105%; with OVCAR-4 ovarian it was 98.4%; in the experiment with SK-OV-3 ovarian, 105%. The growth is 99.9% in the experiment with IGROV1 ovarian; 121% with OVCAR-3 ovarian; 97.3% with HS 578T breast; 101% in the experiment with NCI/ADR-RES ovarian; 91.4% in the experiment on T-47D breast; 96% with BT-549 breast. The growth in the experiment on MDA-MB-435 melanoma is 106%; in the experiment on SW-620 colon it was 107%; in the experiment with MCF7 breast, 98.7%; in the experiment with HCT-116 colon it was 95.6%; in the experiment with HCC-2998 colon it was 115%; with KM12 colon, 108%.
`Cc1cccc2c1NC(=O)C2(c1ccc(O)cc1)c1ccc(O)cc1`: the growth with SR leukemia was 89%; in the experiment on RPMI-8226 leukemia, 80.9%; in the experiment on OVCAR-8 ovarian, 4.88% (active); in the experiment on OVCAR-5 ovarian, 75.9%; with OVCAR-4 ovarian it was -16% (active); with SK-OV-3 ovarian it was 89.5%. Moreover, the growth with IGROV1 ovarian was 45.7%; with OVCAR-3 ovarian it was 25.6%; in the experiment with HS 578T breast it was -5.53% (active); in the experiment on NCI/ADR-RES ovarian, 11%; in the experiment on T-47D breast, -18.8% (active); in the experiment on BT-549 breast, -35.9% (active). Besides, the growth in the experiment with MDA-MB-435 melanoma is 105%; with SW-620 colon, 103%; in the experiment with MCF7 breast it was 1.54% (active); with HCT-116 colon it was 68.7%; in the experiment on HCC-2998 colon it was 42.9%; with KM12 colon it was 60.1%.
Regarding `CN1CCN(c2ccc(NC(=O)c3nc4ccc5[nH]ncc5c4c4c3CCCC4)cc2C(F)(F)F)CC1`, the growth with SR leukemia is 13.6%; with RPMI-8226 leukemia, 24.1%; in the experiment with OVCAR-8 ovarian, 3.3% (active); in the experiment with OVCAR-5 ovarian it was 85.5%; in the experiment with OVCAR-4 ovarian, 65.2%; in the experiment on SK-OV-3 ovarian, 100%. The growth with IGROV1 ovarian is 4.75% (active); with OVCAR-3 ovarian it was 11.5%; in the experiment on HS 578T breast, 77.6%; with NCI/ADR-RES ovarian, 70%; in the experiment with T-47D breast, 66.5%; with BT-549 breast, 90.6%. The growth in the experiment on MDA-MB-435 melanoma is 29.7%; in the experiment with SW-620 colon it was 5% (active); with MCF7 breast, 24.6%; with HCT-116 colon it was 2.82% (active); with HCC-2998 colon it was 21.1%; in the experiment on KM12 colon, 37.9%.
On to `CCc1nc2c(=O)[nH]cnc2o1`, for which the growth in the experiment on SR leukemia was 92.8%; with RPMI-8226 leukemia, 109%; with OVCAR-8 ovarian, 111%; in the experiment with OVCAR-5 ovarian it was 107%; with OVCAR-4 ovarian, 96.2%; in the experiment with SK-OV-3 ovarian it was 110%. Moreover, the growth with IGROV1 ovarian is 111%; in the experiment on OVCAR-3 ovarian it was 111%; in the experiment with HS 578T breast it was 102%; in the experiment on NCI/ADR-RES ovarian it was 101%; in the experiment with T-47D breast, 105%; with BT-549 breast, 102%. Also, the growth in the experiment with MDA-MB-435 melanoma is 110%; with SW-620 colon, 106%; with MCF7 breast, 96.4%; in the experiment on HCT-116 colon, 103%; with HCC-2998 colon, 109%; in the experiment on KM12 colon, 110%.
In the case of `CC(=O)n1nc(C(=O)OC(C)C)c2cc(C)c(C)cc21`, the growth in the experiment with SR leukemia was 84.6%; in the experiment with RPMI-8226 leukemia, 85%; with OVCAR-8 ovarian, 96.8%; in the experiment on OVCAR-5 ovarian, 118%; with OVCAR-4 ovarian, 2.77% (active); in the experiment with SK-OV-3 ovarian it was 98.6%. In addition, the growth in the experiment with IGROV1 ovarian is 106%; with OVCAR-3 ovarian, 108%; with HS 578T breast it was 96.6%; in the experiment with NCI/ADR-RES ovarian, 101%; in the experiment with T-47D breast, 88.7%; in the experiment on BT-549 breast, 98.2%. Moreover, the growth in the experiment on MDA-MB-435 melanoma was 98.6%; in the experiment with SW-620 colon, 98.8%; in the experiment with MCF7 breast, 90.8%; in the experiment on HCT-116 colon it was 83.8%; in the experiment on HCC-2998 colon, 105%; in the experiment on KM12 colon it was 105%.
For `CCOC(=O)C(=Cc1cccc(Cl)c1)C(=O)OCC`, the growth in the experiment with SR leukemia is 6.69% (active); in the experiment with RPMI-8226 leukemia, -8.77% (active); with OVCAR-8 ovarian it was -8.33% (active); in the experiment with OVCAR-5 ovarian, 13.9%; in the experiment on OVCAR-4 ovarian it was 59.9%; in the experiment with SK-OV-3 ovarian, 100%. Moreover, the growth with IGROV1 ovarian was 9.1% (active); in the experiment with OVCAR-3 ovarian it was 33.8%; in the experiment on HS 578T breast, 68%; in the experiment with NCI/ADR-RES ovarian it was 4.71% (active); with T-47D breast it was -5.34% (active); with BT-549 breast it was 42.6%. The growth was 6.41% (active) in the experiment with MDA-MB-435 melanoma; -46.6% (active) with SW-620 colon; 8.93% (active) in the experiment on MCF7 breast; -47.5% (active) in the experiment with HCT-116 colon; 77.1% with HCC-2998 colon; 18% in the experiment on KM12 colon.
Turning to `COc1ccc(/C=N/C2=C(C#N)C(c3cccc(Cl)c3)c3c(ccc4ccccc34)O2)cc1` (configuration not stated), the growth in the experiment on SR leukemia was 17.7%; in the experiment on RPMI-8226 leukemia, 17.4%; with OVCAR-8 ovarian, 47.1%; in the experiment on OVCAR-5 ovarian, 62.3%; in the experiment with OVCAR-4 ovarian, 52.8%; in the experiment with SK-OV-3 ovarian it was 52.4%. Moreover, the growth is 32.9% with IGROV1 ovarian; 12.5% with OVCAR-3 ovarian; 15.9% with HS 578T breast; 22.1% with NCI/ADR-RES ovarian; 36.7% in the experiment on T-47D breast; 29.3% in the experiment on BT-549 breast. Further, the growth was -36% (active) with MDA-MB-435 melanoma; 23.7% in the experiment on SW-620 colon; 11.1% in the experiment with MCF7 breast; 21.8% in the experiment on HCT-116 colon; 65.4% in the experiment with HCC-2998 colon; 24.9% in the experiment on KM12 colon.
